{"source": "PubChem BioAssay AID2284356", "about": "(EPA ToxCast)", "target": "zebrafish Estrogen Receptor (ER1), esr1 (gene 259252) (UniProt P57717)", "sequence (P57717 whole entry, looked up)": "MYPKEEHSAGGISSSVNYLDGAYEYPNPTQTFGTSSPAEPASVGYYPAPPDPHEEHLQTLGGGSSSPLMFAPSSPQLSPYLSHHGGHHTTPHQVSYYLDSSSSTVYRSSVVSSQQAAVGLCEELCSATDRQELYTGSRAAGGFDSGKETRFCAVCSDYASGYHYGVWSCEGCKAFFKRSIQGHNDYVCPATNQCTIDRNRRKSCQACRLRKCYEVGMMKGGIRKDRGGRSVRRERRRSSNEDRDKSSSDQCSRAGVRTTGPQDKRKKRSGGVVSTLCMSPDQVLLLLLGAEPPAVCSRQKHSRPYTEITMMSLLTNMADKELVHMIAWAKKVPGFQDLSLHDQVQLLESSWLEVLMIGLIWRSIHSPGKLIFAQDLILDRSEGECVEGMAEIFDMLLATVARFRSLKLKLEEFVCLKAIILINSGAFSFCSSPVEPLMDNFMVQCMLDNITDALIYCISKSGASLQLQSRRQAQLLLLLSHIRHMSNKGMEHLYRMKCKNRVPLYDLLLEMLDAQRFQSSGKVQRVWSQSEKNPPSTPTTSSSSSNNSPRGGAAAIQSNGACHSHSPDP", "assay": "ATG_zfER1_EcoTox2: Attagene TRANS-FACTORIAL EcoTox-2 HepG2 Assay for zebrafish Estrogen Receptor (ER1)", "procedure": "ATG_EcoTox2 is a cell-based, multiplexed assay created by modifying the existing Attagene TRANS-FACTORIAL system to include a panel of nuclear receptors from some or all the following species: human (Homo sapiens), african clawed frog (Xenopus laevis), rainbow trout (Oncorhynchus mykiss), japanese medaka (Oryzias latipes), and zebrafish (Danio rerio). The ECOTOX2-FACTORIAL format uses HepG2, a human liver cell line, with measurements taken at 24 hours after chemical dosing in a 24-well plate. ATG_zfER1_EcoTox2 is one of 29 assay components calculated in the ATG_EcoTox2 assay. It is designed to make measurements of mRNA induction, a form of inducible reporter, as detected with fluorescence intensity signals by Reverse transcription polymerase chain reaction (RT-PCR) and Capillary electrophoresis technology.The assay endpoint ATG_zfER1_EcoTox2 was analyzed in the positive analysis fitting direction relative to DMSO as the negative control and baseline of activity. Using a type of inducible reporter, measures of mRNA for gain-of-signal activity can be used to understand the reporter gene at the transcription factor-level as they relate to the gene ER. Furthermore, this assay endpoint can be referred to as a primary readout, because this assay has produced multiple assay endpoints where this one serves a reporter gene function. […]", "note": "Inconclusive results are not listed. The source made the active and inactive calls. The calls were made as follows: active = hit-call score of the fitted dose curve at least 0.9, where 1 is the maximum; inconclusive = response in the unintended direction; inactive = score below 0.9.", "data": [{"smiles": "O=S(=O)(O)C(F)(F)C(F)(F)C(F)(F)C(F)(F)C(F)(F)C(F)(F)F", "values": [{"measurement": "outcome", "result": "inactive"}]}]}
